High-throughput results as filed in PubChem BioAssay.
A selection: hits, their analogues and other compounds. The true share with any hit is near 28%.
CYP2C19 activ: human CYP2C19 activators, primary screen, biochemical, luminescence; 96,000 tested, under 10 active; activation factor at 5 µM; recombinant CYP2C19, luciferin-H EGE luminescence; stronger effect = higher value; 0 = fully inhibited enzyme, 1 = untreated enzyme; AID 1025, 2008; Cytochrome P450 2C19 (Homo sapiens), P33261;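 active = activation factor of at least 2 at 5 µM in the primary screen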
CYP2C9 inhib: blockers of cytochrome P450 2C9 activity – biochemical, luminescence, ADME assay, primary screen. P11712. CYP2C9 Supersomes, luciferin-H conversion. inhibition, % at 5 µM. actives 20% (n = 96,000). AID 777, 2007;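 active = blocking of liver enzyme CYP2C9 beyond about 50% at 5 µM, limit read from the data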
hDAT+cocaine: changed hDAT dopamine uptake under cocaine IC80, either direction, primary screen, cocaine antagonist project, cell-based, LLC-PK1 hDAT, [14C]-dopamine uptake, MLSMR; B-score at 10 µM; actives 1.3% (n = 110,000); LLC-PK1 hDAT cells, [14C]-dopamine uptake with cocaine IC80; actives deviate in either direction;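 active = Z score or B-score, a plate-position-corrected score, falls beyond the plate's 99.7% confidence bounds, in either direction; inactive = both scores lie inside the 99.7% bounds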
D1 allo mod: D1 CRE-luciferase signal change, two-sided – cell-based, HEK293 D1, dopamine EC30, D1 allosteric modulator project, primary screen; B-score at 10 µM; dopamine EC30 potentiation; actives deviate in either direction; AID 641, 2007; D(1A) dopamine receptor (Homo sapiens), P21728; actives 5.9% (n = 58,000);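 active = luminescence count or its row- and column-corrected plate score outside the 99.7% band of the plate's sample wells, on either side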
Target sequence (P21728 whole entry, looked up): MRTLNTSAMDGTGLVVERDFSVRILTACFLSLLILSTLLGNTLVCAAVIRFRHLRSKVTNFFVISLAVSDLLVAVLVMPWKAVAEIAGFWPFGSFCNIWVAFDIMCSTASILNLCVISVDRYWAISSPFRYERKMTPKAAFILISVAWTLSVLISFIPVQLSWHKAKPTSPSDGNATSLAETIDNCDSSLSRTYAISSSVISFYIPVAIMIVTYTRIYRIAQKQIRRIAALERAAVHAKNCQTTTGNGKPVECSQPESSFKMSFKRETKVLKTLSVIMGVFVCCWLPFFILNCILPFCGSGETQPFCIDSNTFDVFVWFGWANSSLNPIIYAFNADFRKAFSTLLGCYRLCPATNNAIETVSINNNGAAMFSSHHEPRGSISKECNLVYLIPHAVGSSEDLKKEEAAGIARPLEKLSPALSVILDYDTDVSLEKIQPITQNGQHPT
CYP2C19 inhib: blockers of cytochrome P450 2C19 activity – biochemical, luminescence, ADME assay, primary screen; CYP2C19 Supersomes, luciferin-H EGE luminescence, 30 min; inhibition, % at 5 µM; AID 778, 2007; actives 21% (n = 96,000);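 active = CYP2C19 inhibition above a set limit at 5 µM in the primary screen, cut at about 50% in these data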
CYP2C9 activ: human CYP2C9 activators, primary screen, biochemical, luminescence | Cytochrome P450 2C9 (Homo sapiens), P11712 | recombinant CYP2C9, luciferin-H conversion; stronger effect = higher value; factor 1 = untreated enzyme, 0 = blocked | activation factor at 5 µM | actives 1.4% (n = 96,000) | AID 1024, 2008;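 active = activation factor of 2 or more for CYP2C9 at a 5 µM dose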
Large screens that a line does not name were inactive.

COc1ccccc1N1CCN(C(=O)C(=O)N/N=C/c2cccc(O)c2)CC1	none (no result: D1 allo mod)
COc1ccc(/C=N\NC(=O)/C(=C\Nc2nccc(C)n2)NC(=O)c2ccccc2)cc1	CYP2C9 inhib 76.3 (no result: D1 allo mod)
C#CCOCCOCCOCCNc1nc(N2CCN(C(=O)[C@H](CCC(=O)O)n3cc(C(N)CC(C)C)nn3)CC2)nc(N2CCN(C(=O)[C@H](CCC(=O)O)n3cc(C(N)[C@H](C)CC)nn3)CC2)n1 (stereo partly drawn)	none (no result: CYP2C19 activ, CYP2C9 inhib, D1 allo mod, CYP2C19 inhib, CYP2C9 activ)
CCOC(=O)N1CCN(C(=O)C2CCCCC2)CC1	hDAT+cocaine -2.57 (no result: D1 allo mod)
Clc1ccc(OCc2nc(-c3ccccn3)no2)c(Br)c1	D1 allo mod -6.91
Cc1ccc(C)c(NC(=O)C(C)CC2COCCO2)c1 (stereo not drawn)	none (no result: D1 allo mod)
Cc1ccc(-c2nnc3sc(-c4ccncc4)nn23)cc1	none
COc1ccc(NC(=O)Nc2nnc(N3CCCCC3C)s2)cc1OC (stereo not drawn)	none (no result: CYP2C19 activ, CYP2C9 inhib, hDAT+cocaine, CYP2C19 inhib, CYP2C9 activ)
COc1ccc(-c2noc(CCC(=O)NCc3cccnc3)n2)cc1OC	CYP2C9 inhib 54
O=C(CCCOc1ccc(Cl)cc1Cl)Nc1ccncc1	CYP2C9 inhib 100, CYP2C19 inhib 99 (no result: D1 allo mod)
O=C(OCc1c(Cl)cccc1Cl)c1cccnc1Cl	CYP2C19 inhib 52 (no result: D1 allo mod)
COc1ccc(NC(=O)c2ccc(C(=O)c3ccccc3)o2)cc1	none
O=C(Cn1cc2c(n1)CCCC2)N1CCCC1	none
O=C(OCn1nnc2ccccc2c1=O)c1ccc2c(=O)n3c(nc2c1)CCC3	none
CSCC[C@H](NC(=O)OC(C)(C)C)c1nnc(SCC(=O)N(C)C)o1	none
CCOc1ccc(OCCOc2ncnc3ccccc23)cc1	none (no result: D1 allo mod)
COc1cc(C2N=C(c3ccccc3)NO2)cc(Br)c1O (stereo not drawn)	hDAT+cocaine 2.61, CYP2C19 inhib 87.3
O=C(c1ccc2c3n(nc2c1)-c1ccccc1CO3)N1CCCCC1	hDAT+cocaine 2.6 (no result: CYP2C19 activ, CYP2C9 inhib, D1 allo mod, CYP2C19 inhib, CYP2C9 activ)
Cc1cccc(S(=O)(=O)Nc2nc3ccccc3nc2NCc2ccco2)c1	CYP2C9 inhib 95 (no result: hDAT+cocaine)
CCOC(=O)N1CCN(S(=O)(=O)c2ccc3c(c2)CCN3C(=O)CC)CC1	none
CCOC(=O)c1ccc(-n2c(N)c(C(=O)NCc3ccco3)sc2=S)cc1	none
COc1ccc(C2=NOC(c3nnc(-c4ccccc4)o3)C2)cc1 (stereo not drawn)	none (no result: CYP2C19 activ, CYP2C9 inhib, D1 allo mod, CYP2C19 inhib, CYP2C9 activ)
CC(C)CC(NC(=O)OC(C)(C)C)c1cn([C@@H](CCC(=O)OC(C)(C)C)C(=O)N2CCN(C(=O)OC(C)(C)C)CC2)nn1 (stereo partly drawn)	none (no result: CYP2C19 activ, CYP2C9 inhib, D1 allo mod, CYP2C19 inhib, CYP2C9 activ)
COCCCNC(=O)c1c(N)n(/N=C/c2cccs2)c2nc3ccccc3nc12	CYP2C9 inhib 67 (no result: D1 allo mod)
CC(=O)Oc1ccc(C(=O)Nc2cc(C)ccc2NC(=O)COc2ccccc2)cc1	CYP2C9 inhib 58.4 (no result: hDAT+cocaine, D1 allo mod)
CC1CCCCC1NC(=O)CC1Oc2ccccc2NC1=O (stereo not drawn)	none
O=C(O)CN(c1ccccc1F)S(=O)(=O)c1ccccc1	none
CCN(CC)c1ccc(/C=N/N2CCN(Cc3cccc4ccccc34)CC2)c(O)c1	none (no result: D1 allo mod)
O=C(NCc1ccccc1)c1ccc2nc(-c3ccco3)c(-c3ccco3)nc2c1	CYP2C9 inhib 77 (no result: D1 allo mod)
Cc1ccc(S(=O)(=O)N(C)c2ccc(OCC(=O)O)cc2)cc1	none (no result: D1 allo mod)
O=C(NCCCCc1ccccc1)C1CC(c2ccc(C(F)(F)F)cc2)=NO1 (stereo not drawn)	none (no result: CYP2C19 activ, CYP2C9 inhib, D1 allo mod, CYP2C19 inhib, CYP2C9 activ)
COc1nc(NS(=O)(=O)c2ccc(C)cc2)nc(C)c1Cl	CYP2C9 inhib 71, CYP2C19 inhib 68 (no result: D1 allo mod)
O=C(O)c1cnc(-c2ccccc2)nc1Sc1ccc(Cl)cc1Cl	CYP2C9 inhib 53.3 (no result: D1 allo mod)
COC(=O)[C@@]1(Cc2ccc(OC)cc2)[C@H]2c3cc(C(=O)N(C)C)n(CCSCCO)c3C[C@H]2CN1C(=O)c1ccccc1	none (no result: CYP2C19 activ, CYP2C9 inhib, D1 allo mod, CYP2C19 inhib, CYP2C9 activ)
C[C@H]1O[C@@H](O[C@H]2[C@@H](O)C[C@H](O[C@H]3[C@@H](O)C[C@H](O[C@H]4CC[C@@]5(C)[C@H](CC[C@@H]6[C@@H]5C[C@@H](O)[C@]5(C)[C@@H](C7=CC(=O)OC7)CC[C@]65O)C4)O[C@@H]3C)O[C@@H]2C)C[C@H](O)[C@@H]1O	hDAT+cocaine -6.24 (no result: CYP2C19 activ, CYP2C9 inhib, D1 allo mod, CYP2C19 inhib, CYP2C9 activ)
COC(=O)c1ccc(Cl)c(NC(=O)CN2CCN(Cc3ccccc3)CC2)c1	none
CCc1nnc(NC(=O)CN2CCN(c3nc(-c4ccccc4)cs3)CC2)s1	CYP2C9 inhib 64.1
CC1CCCCN1C(=O)CSc1ccc(-c2ccc(F)cc2)nn1 (stereo not drawn)	CYP2C19 inhib 60.9
COC(=O)c1ccc(Oc2nc(Nc3ccc(C)c(C)c3)nc(N(C)C)n2)cc1	CYP2C9 inhib 71, CYP2C19 inhib 56 (no result: D1 allo mod)
Cc1noc(C)c1S(=O)(=O)N1CCCCC1	none (no result: D1 allo mod)
CCOC(=O)C1CCN(C(=O)COc2ccc(Cl)cc2C)CC1	CYP2C19 inhib 83 (no result: D1 allo mod)
COc1ccc(CNC(=O)c2cc3c(s2)CS(=O)C3)cc1 (stereo not drawn)	CYP2C9 inhib 53.6, CYP2C19 inhib 70.6 (no result: D1 allo mod)
O=C(C1CC(=O)N(c2ccccc2)C1)N1CCN(C2=NS(=O)(=O)c3ccccc32)CC1 (stereo not drawn)	none
Cn1ncc(N=Cc2ccc([N+](=O)[O-])cc2)c1C(=O)N1CCOCC1	none (no result: D1 allo mod)
Cc1cc(C)cc(N(CCC#N)C(=O)CSc2nc3nc(C)cc(C)n3n2)c1	none
CC(=O)Nc1ccc(SC(C)C(=O)NC(N)=O)cc1 (stereo not drawn)	none (no result: D1 allo mod)
CCNC(=O)COc1ccc(Br)cc1Cl	CYP2C9 inhib 57, CYP2C19 inhib 73
Cc1nc(SCC(=O)CC(=O)OC(C)C)c(C#N)c(C)c1C	CYP2C19 inhib 64
O=C1[C@@H]2[C@H](C(=O)N1Cc1ccco1)[C@H]1C=C[C@@H]2C1	none (no result: D1 allo mod)
COC(=O)c1cc(=O)n(CCc2ccccc2)c(=Nc2ccc(F)cc2)s1	none (no result: D1 allo mod)
CC1(C)Cc2c(c(-c3ccco3)[nH]c(=O)c2C#N)CS1	none (no result: D1 allo mod)
Cc1ccc(/C=N/Nc2cccc3cccnc23)c(O)c1	none (no result: D1 allo mod)
CCCCC(NC(=O)c1ccccc1)C(=O)OCC(=O)N1c2ccccc2Sc2ccccc21 (stereo not drawn)	CYP2C9 inhib 94 (no result: D1 allo mod)
Cc1ccc(-c2ccc(CCC(=O)O)n2-c2cccc(O)c2)cc1	CYP2C9 inhib 57 (no result: D1 allo mod)
COc1ccc(CCNC(=O)C2CCCN2C(=O)NC2CCCCC2)cc1OC (stereo not drawn)	none
COc1cccc(OCCc2c(C)n[nH]c2C)c1	none (no result: D1 allo mod)
COc1ccc(C(=O)N=c2sc3c(C)ccc(OC)c3n2C)cc1	CYP2C9 inhib 52.8 (no result: D1 allo mod)
C#CCN1C(=O)C(O)(CC(=O)c2ccc(OC)c(OC)c2)c2ccccc21 (stereo not drawn)	none (no result: D1 allo mod)
Cc1ccc(-c2nnn(CC(=O)N(CC(=O)NC3CCCCC3)c3cnc4ccccc4c3)n2)o1	none (no result: CYP2C19 activ, CYP2C9 inhib, CYP2C19 inhib, CYP2C9 activ)
O=C(OCC(=O)N1CCN(c2ccccc2)CC1)c1ccc2ccccc2n1	CYP2C9 activ 2.3 (no result: D1 allo mod)
CN(CCOC(=O)c1cccc(Br)c1)C(C)(C)C	CYP2C9 inhib 60 (no result: hDAT+cocaine, D1 allo mod)
O=S1(=O)C=C(Sc2nnc(-c3ccccc3)o2)c2ccccc21	D1 allo mod -2.9 (no result: hDAT+cocaine)
CC(/C=N\NC(=O)Cn1c(C)nc2ccccc21)=C\c1ccccc1	none (no result: hDAT+cocaine, D1 allo mod)
CCOC(=O)c1c(NC(=O)c2ccccc2)sc2c(O)c(CN(CC)CC)ccc12	hDAT+cocaine 2.4 (no result: D1 allo mod)
Cc1ccccc1Nc1nc(CSc2nnnn2-c2ccccc2)cs1	CYP2C9 inhib 50.6, hDAT+cocaine -7.97, CYP2C19 inhib 93.7 (no result: D1 allo mod)
